Experimental data as given in PubChem BioAssay (NCI).
About 83,000 compounds went through this panel and 20% of them were active in at least one assay; those are over-represented in the sample as a whole.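 48-hour exposure, single concentration, 96-well plates; percent growth endpoint where 0 means no net growth. Active: below 10.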 Active and inactive are the calls of the source.

What follows are compounds tested on PC-3 prostate (assay: NCI-60 one-dose screen, 48 h (100 = growth as untreated, 0 = no growth, -100 = all killed)). Settings: 10 µM unless noted.

Q: `CC(O)C(NC(=O)C1CCCN1C(=O)CNC(=O)C1CC(=O)NCC(=O)NC(Cc2c[nH]c3ccccc23)C(=O)NC(Cc2ccc(O)cc2)C(=O)NCC(=O)NC(CO)C(=O)NC(CCC(N)=O)C(=O)NC(Cc2c[nH]c3ccccc23)C(=O)N1)C(=O)NCC(=O)NC(CCC(N)=O)C(=O)NC(CCCNC(=N)N)C(=O)NC(CC(=O)O)C(=O)O` (stereo unspecified) was tested. Which growth did it give?
A: 76.7% (inactive)

Q: With `COc1ccc(C(=O)/C=C/c2ccc(OCc3ccc(Cl)cc3)c(OC)c2)cc1OC` as the compound, how does the growth read?
A: 59.4% (inactive)

Q: How did the growth turn out when `c1ccc(CNc2ncnc3ccc(-c4cnc5[nH]ncc5c4)cc23)cc1` was run?
A: 70.3% (inactive)

Q: `O=C(CCN1C(=O)/C(=C/c2ccccc2)SC1=S)N1CCOCC1` was tested. Which growth did it give?
A: 111% (inactive)

Q: `OC1CCN(CCCOc2c3ccccc3nc3c2oc2ccc(Cl)cc23)CC1` was tested. Which growth did it give?
A: 8.35% (active)

Q: Which growth does the source give for `CN1C(=O)N(c2ccccc2)C2N=C(N/N=C/c3ccccc3)SC21` (stereo unspecified) here?
A: 33% (inactive)

Q: For `CN(C)c1ccc(-c2c(NC(C)(C)C)nc3c(OCCc4ccccc4)cccn23)cc1`, which growth is on record?
A: 0.316% (active)

Q: `CN1C(=S)N(C)C2C1NN=C1SC(c3ccccc3)=CC(=O)N12` (stereo unspecified) was tested. Which growth did it give?
A: 87.5% (inactive)

Q: How did the growth turn out when `C#Cc1nc(C2=C(C)C(=N\O)/C(=N/O)C2)cs1` was run?
A: 90.6% (inactive)

Q: With `C[C@@H](Nc1c(C#N)cnc2ccc(-c3cnc(N)nc3)cc12)c1ccccc1` as the compound, how does the growth read?
A: 10% (inactive)

Q: `O=C1Nc2ccc(Cl)cc2/C1=C/c1ccc(OCC(=O)c2ccc(Br)cc2)cc1` was tested. Which growth did it give?
A: 81.8% (inactive)

Q: `CCN1C(=S)N(CC)C2C1N=C(SC)N2/N=C/C=C/c1ccccc1[N+](=O)[O-]` (stereo unspecified) was tested. Which growth did it give?
A: 85% (inactive)

Q: For `NS(=O)(=O)c1cccc(Nc2nc(SCC(=O)c3ccc(Cl)cc3)nc3ccccc23)c1`, which growth is on record?
A: 57.2% (inactive)

Q: Which growth does the source give for `O=C(CN1C(=O)/C(=C/c2ccccc2)SC1=S)N1CCOCC1` here?
A: 108% (inactive)

Q: `Nc1c(C(=O)Nc2ccc(Cl)cc2)sc2nc(-c3cnccn3)cc(-c3cccs3)c12` was tested. Which growth did it give?
A: 54.3% (inactive)

Q: With `COc1ccccc1C(=O)CSc1nc(Nc2ccc(S(N)(=O)=O)cc2)c2ccccc2n1` as the compound, how does the growth read?
A: 92.6% (inactive)

Q: For `Clc1ccc(Cc2nnc3sc(-c4cccnc4)nn23)cc1`, which growth is on record?
A: 101% (inactive)

Q: For `Cc1c(NC(=O)CSc2nc3sc4c(c3c(=O)n2-c2ccc(Cl)cc2)CCCC4)c(=O)n(-c2ccccc2)n1C`, which growth is on record?
A: 94.4% (inactive)

Q: Which growth does the source give for `CCOC(=O)c1c(Nc2ccccc2)nn2c(N)c(C#N)c(-c3ccc(OC)cc3)nc12` here?
A: 66.1% (inactive)

Q: With `N=C1CC(=O)NN1C(=O)CSc1nc2sc3c(c2c(=O)n1-c1ccc(Cl)cc1)CCCC3` as the compound, how does the growth read?
A: 95.6% (inactive)

Q: `Clc1ccc2c(NCCCn3ccnc3)c3oc4ccc(Cl)cc4c3nc2c1` was tested. Which growth did it give?
A: 73.8% (inactive)

Q: `CCN1C(=S)N(CC)C2C1NN=C1SC(c3ccccc3)=CC(=O)N12` (stereo unspecified) was tested. Which growth did it give?
A: 99.2% (inactive)

Q: Which growth does the source give for `COc1ccc(COc2ccc(/C=C3/C(=O)Nc4cc(Cl)ccc43)cc2)cc1` here?
A: 86.1% (inactive)

Q: With `COC(=O)C(C)NS(=O)(=O)/N=C1\NC(=O)NC1=C(Cl)Cl` (stereo unspecified) as the compound, how does the growth read?
A: 92.9% (inactive)

Q: For `CC(=O)Oc1ccccc1C(=O)Nc1cc(C(C)C)ccc1C`, which growth is on record?
A: 22.1% (inactive)

Q: How did the growth turn out when `COc1ccc(N/N=C/c2c(-c3ccc(S(C)(=O)=O)cc3)nc3ccccn23)cc1` was run?
A: 29.1% (inactive)

Q: How did the growth turn out when `O=C(CSc1nc2sc3c(c2c(=O)n1-c1ccc(Cl)cc1)CCCC3)N/N=C/c1ccc(F)cc1` was run?
A: 87.1% (inactive)

Q: With `CC(C)NC(=O)c1cc(-c2ccc(NC(=O)Nc3ccc(N4CCOCC4)c(C(F)(F)F)c3)cc2)nc2cccnc12` as the compound, how does the growth read?
A: 44.5% (inactive)

Q: With `O=C(CCN1C(=O)/C(=C/c2ccccc2F)SC1=S)N1CCOCC1` as the compound, how does the growth read?
A: 108% (inactive)

Q: `O=C1Nc2cc(Cl)ccc2/C1=C\c1ccc(OCc2ccc([N+](=O)[O-])cc2)cc1` was tested. Which growth did it give?
A: 59.4% (inactive)

Q: With `CCN(CC)c1ccc(C=O)c(OCc2cn(CC(=O)Nc3ccc(Cl)cc3)nn2)c1` as the compound, how does the growth read?
A: 56.2% (inactive)

Q: With `CCCC(=O)NC(c1ccc2c(c1)OC(F)(F)O2)c1cc(C)c2cccnc2c1O` (stereo unspecified) as the compound, how does the growth read?
A: 36.6% (inactive)

Q: `C[C@@H]1CN(c2ccc3ncc(C#Cc4cncc(C(=O)Nc5ccc(CN6CCN(C)CC6)c(C(F)(F)F)c5)c4)n3n2)C[C@H](C)O1` was tested. Which growth did it give?
A: 0.777% (active)

Q: With `COc1cc(OC)c(C2SCC(=O)N2Nc2ncnc3ccccc23)cc1OC` (stereo unspecified) as the compound, how does the growth read?
A: 107% (inactive)

Q: For `CN(C)CCCOc1c2ccc(Cl)cc2nc2c1oc1ccccc12`, which growth is on record?
A: 5.27% (active)

Q: With `C#C[C@]1(O)CC[C@H]2[C@@H]3CC=C4c5sc(Nc6ccc(Cl)cn6)nc5CC[C@]4(C)[C@H]3CC[C@@]21C` as the compound, how does the growth read?
A: 29.9% (inactive)

Q: For `COc1cc2cc(Oc3ccc(NC(=O)c4cccc(C(F)(F)F)c4)cc3)c(C)nc2cc1OCCN1CCCCC1`, which growth is on record?
A: 33.1% (inactive)

Q: For `Cc1ccc(C(=O)Nc2cccc(C(F)(F)F)c2)cc1Nc1nc(-c2cnccn2)nc2c1cnn2C`, which growth is on record?
A: 90.1% (inactive)

What follows are compounds tested on SK-MEL-5 melanoma in the same assay as above. Settings: 10 µM unless noted.

Q: With `CC(O)C(NC(=O)C1CCCN1C(=O)CNC(=O)C1CC(=O)NCC(=O)NC(Cc2c[nH]c3ccccc23)C(=O)NC(Cc2ccc(O)cc2)C(=O)NCC(=O)NC(CO)C(=O)NC(CCC(N)=O)C(=O)NC(Cc2c[nH]c3ccccc23)C(=O)N1)C(=O)NCC(=O)NC(CCC(N)=O)C(=O)NC(CCCNC(=N)N)C(=O)NC(CC(=O)O)C(=O)O` (stereo unspecified) as the compound, how does the growth read?
A: 101% (inactive)

Q: With `COc1ccc(C(=O)/C=C/c2ccc(OCc3ccc(Cl)cc3)c(OC)c2)cc1OC` as the compound, how does the growth read?
A: 55.2% (inactive)

Q: With `c1ccc(CNc2ncnc3ccc(-c4cnc5[nH]ncc5c4)cc23)cc1` as the compound, how does the growth read?
A: 88.4% (inactive)

Q: For `O=C(CCN1C(=O)/C(=C/c2ccccc2)SC1=S)N1CCOCC1`, which growth is on record?
A: 99.5% (inactive)

Q: Which growth does the source give for `OC1CCN(CCCOc2c3ccccc3nc3c2oc2ccc(Cl)cc23)CC1` here?
A: 26.6% (inactive)

Q: With `CN1C(=O)N(c2ccccc2)C2N=C(N/N=C/c3ccccc3)SC21` (stereo unspecified) as the compound, how does the growth read?
A: 5.76% (active)

Q: How did the growth turn out when `CN(C)c1ccc(-c2c(NC(C)(C)C)nc3c(OCCc4ccccc4)cccn23)cc1` was run?
A: -69.4% (active)

Q: `CN1C(=S)N(C)C2C1NN=C1SC(c3ccccc3)=CC(=O)N12` (stereo unspecified) was tested. Which growth did it give?
A: 64.3% (inactive)

Q: `C#Cc1nc(C2=C(C)C(=N\O)/C(=N/O)C2)cs1` was tested. Which growth did it give?
A: 99% (inactive)

Q: `C[C@@H](Nc1c(C#N)cnc2ccc(-c3cnc(N)nc3)cc12)c1ccccc1` was tested. Which growth did it give?
A: -74.2% (active)

Q: How did the growth turn out when `O=C1Nc2ccc(Cl)cc2/C1=C/c1ccc(OCC(=O)c2ccc(Br)cc2)cc1` was run?
A: 96.9% (inactive)

Q: For `CCN1C(=S)N(CC)C2C1N=C(SC)N2/N=C/C=C/c1ccccc1[N+](=O)[O-]` (stereo unspecified), which growth is on record?
A: 96.2% (inactive)

Q: With `NS(=O)(=O)c1cccc(Nc2nc(SCC(=O)c3ccc(Cl)cc3)nc3ccccc23)c1` as the compound, how does the growth read?
A: 73.5% (inactive)

Q: How did the growth turn out when `O=C(CN1C(=O)/C(=C/c2ccccc2)SC1=S)N1CCOCC1` was run?
A: 97% (inactive)

Q: With `Nc1c(C(=O)Nc2ccc(Cl)cc2)sc2nc(-c3cnccn3)cc(-c3cccs3)c12` as the compound, how does the growth read?
A: 76.5% (inactive)

Q: With `COc1ccccc1C(=O)CSc1nc(Nc2ccc(S(N)(=O)=O)cc2)c2ccccc2n1` as the compound, how does the growth read?
A: 91.7% (inactive)

Q: For `Clc1ccc(Cc2nnc3sc(-c4cccnc4)nn23)cc1`, which growth is on record?
A: 96.4% (inactive)

Q: Which growth does the source give for `Cc1c(NC(=O)CSc2nc3sc4c(c3c(=O)n2-c2ccc(Cl)cc2)CCCC4)c(=O)n(-c2ccccc2)n1C` here?
A: 87.2% (inactive)

Q: `CCOC(=O)c1c(Nc2ccccc2)nn2c(N)c(C#N)c(-c3ccc(OC)cc3)nc12` was tested. Which growth did it give?
A: 87.4% (inactive)

Q: How did the growth turn out when `N=C1CC(=O)NN1C(=O)CSc1nc2sc3c(c2c(=O)n1-c1ccc(Cl)cc1)CCCC3` was run?
A: 103% (inactive)

Q: For `Clc1ccc2c(NCCCn3ccnc3)c3oc4ccc(Cl)cc4c3nc2c1`, which growth is on record?
A: 86.8% (inactive)

Q: How did the growth turn out when `CCN1C(=S)N(CC)C2C1NN=C1SC(c3ccccc3)=CC(=O)N12` (stereo unspecified) was run?
A: 99.7% (inactive)

Q: For `COc1ccc(COc2ccc(/C=C3/C(=O)Nc4cc(Cl)ccc43)cc2)cc1`, which growth is on record?
A: 96.7% (inactive)

Q: Which growth does the source give for `COC(=O)C(C)NS(=O)(=O)/N=C1\NC(=O)NC1=C(Cl)Cl` (stereo unspecified) here?
A: 99.1% (inactive)

Q: Which growth does the source give for `CC(=O)Oc1ccccc1C(=O)Nc1cc(C(C)C)ccc1C` here?
A: -31.9% (active)

Q: With `COc1ccc(N/N=C/c2c(-c3ccc(S(C)(=O)=O)cc3)nc3ccccn23)cc1` as the compound, how does the growth read?
A: 59.5% (inactive)

Q: Which growth does the source give for `O=C(CSc1nc2sc3c(c2c(=O)n1-c1ccc(Cl)cc1)CCCC3)N/N=C/c1ccc(F)cc1` here?
A: 103% (inactive)

Q: Which growth does the source give for `CC(C)NC(=O)c1cc(-c2ccc(NC(=O)Nc3ccc(N4CCOCC4)c(C(F)(F)F)c3)cc2)nc2cccnc12` here?
A: 78.7% (inactive)

Q: `O=C(CCN1C(=O)/C(=C/c2ccccc2F)SC1=S)N1CCOCC1` was tested. Which growth did it give?
A: 96.9% (inactive)

Q: Which growth does the source give for `O=C1Nc2cc(Cl)ccc2/C1=C\c1ccc(OCc2ccc([N+](=O)[O-])cc2)cc1` here?
A: 84.4% (inactive)

Q: With `CCN(CC)c1ccc(C=O)c(OCc2cn(CC(=O)Nc3ccc(Cl)cc3)nn2)c1` as the compound, how does the growth read?
A: 92.7% (inactive)

Q: With `CCCC(=O)NC(c1ccc2c(c1)OC(F)(F)O2)c1cc(C)c2cccnc2c1O` (stereo unspecified) as the compound, how does the growth read?
A: -31.2% (active)

Q: `C[C@@H]1CN(c2ccc3ncc(C#Cc4cncc(C(=O)Nc5ccc(CN6CCN(C)CC6)c(C(F)(F)F)c5)c4)n3n2)C[C@H](C)O1` was tested. Which growth did it give?
A: -94.5% (active)

Q: How did the growth turn out when `COc1cc(OC)c(C2SCC(=O)N2Nc2ncnc3ccccc23)cc1OC` (stereo unspecified) was run?
A: 102% (inactive)

Q: `CN(C)CCCOc1c2ccc(Cl)cc2nc2c1oc1ccccc12` was tested. Which growth did it give?
A: -97.9% (active)

Q: With `C#C[C@]1(O)CC[C@H]2[C@@H]3CC=C4c5sc(Nc6ccc(Cl)cn6)nc5CC[C@]4(C)[C@H]3CC[C@@]21C` as the compound, how does the growth read?
A: 84% (inactive)

Q: With `COc1cc2cc(Oc3ccc(NC(=O)c4cccc(C(F)(F)F)c4)cc3)c(C)nc2cc1OCCN1CCCCC1` as the compound, how does the growth read?
A: 38.7% (inactive)

Q: With `Cc1ccc(C(=O)Nc2cccc(C(F)(F)F)c2)cc1Nc1nc(-c2cnccn2)nc2c1cnn2C` as the compound, how does the growth read?
A: 57.6% (inactive)
